From article PMC4336329 (PLoS ONE, 2015) come the findings set out here.

Screen size: about 310,000 compounds; about 14,000 (4.5%) showed an effect of 50% or more. The effect is printed as a negative number. The entries come from a sample that favours strong results as a whole.
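Further: peak tail current of the secondary pulse compared with the same well before compound.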

In the assay the target is human ether-à-go-go-related gene (hERG) potassium channel (human, UniProt Q12809). In words: primary screen, population patch clamp on CHO cells stably expressing hERG; higher = less effect of the substance.
Sequence of human ether-à-go-go-related gene (hERG) potassium channel (Q12809 whole entry, looked up): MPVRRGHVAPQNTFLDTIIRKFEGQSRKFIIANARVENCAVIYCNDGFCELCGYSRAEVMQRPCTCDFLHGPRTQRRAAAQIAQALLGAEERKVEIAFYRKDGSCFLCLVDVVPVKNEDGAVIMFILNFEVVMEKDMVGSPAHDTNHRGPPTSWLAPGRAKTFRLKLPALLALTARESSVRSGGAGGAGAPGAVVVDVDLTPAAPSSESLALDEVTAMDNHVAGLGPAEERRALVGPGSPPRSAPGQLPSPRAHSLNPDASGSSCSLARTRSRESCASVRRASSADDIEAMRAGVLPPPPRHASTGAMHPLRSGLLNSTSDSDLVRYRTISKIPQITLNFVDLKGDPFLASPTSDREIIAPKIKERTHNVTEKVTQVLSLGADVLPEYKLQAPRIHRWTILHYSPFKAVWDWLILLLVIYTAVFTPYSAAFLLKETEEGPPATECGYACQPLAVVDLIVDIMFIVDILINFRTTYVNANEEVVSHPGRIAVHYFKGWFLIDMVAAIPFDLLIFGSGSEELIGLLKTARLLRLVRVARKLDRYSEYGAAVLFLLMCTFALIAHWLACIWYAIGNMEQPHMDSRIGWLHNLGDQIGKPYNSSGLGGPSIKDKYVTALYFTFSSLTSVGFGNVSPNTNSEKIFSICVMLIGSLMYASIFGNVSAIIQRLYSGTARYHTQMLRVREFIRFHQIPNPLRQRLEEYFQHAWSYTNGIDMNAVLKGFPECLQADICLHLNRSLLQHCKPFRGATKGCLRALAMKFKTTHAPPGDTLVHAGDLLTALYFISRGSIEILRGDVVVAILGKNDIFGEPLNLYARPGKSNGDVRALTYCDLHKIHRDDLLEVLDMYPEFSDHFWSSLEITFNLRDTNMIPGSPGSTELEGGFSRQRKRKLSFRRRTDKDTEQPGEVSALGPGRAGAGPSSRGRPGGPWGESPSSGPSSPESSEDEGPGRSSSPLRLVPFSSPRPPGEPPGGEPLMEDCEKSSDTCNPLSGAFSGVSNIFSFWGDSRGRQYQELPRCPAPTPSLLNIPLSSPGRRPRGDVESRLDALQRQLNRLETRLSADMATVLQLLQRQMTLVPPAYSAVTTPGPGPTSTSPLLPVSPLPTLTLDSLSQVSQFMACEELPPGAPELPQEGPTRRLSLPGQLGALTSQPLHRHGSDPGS
On to `CN(CC(=O)N1CCN(c2ccccn2)CC1)S(=O)(=O)c1ccc(Cl)cc1`, for which the “hERG current change (%, negative = inhibition) at 10uM” value is recorded as -46.2%.
The value for `CCCS(=O)(=O)c1nc(S(=O)(=O)c2ccc(C)cc2)c(NCCCn2ccnc2)s1` was -29.6%.
Turning to `Cn1cc(CN2CCCC(CO)C2)c(-c2ccc(Oc3ccccc3)cc2)n1` (stereo not drawn), the “hERG current change (%, negative = inhibition) at 10uM” value is -26.2%.
The value for `O=C(NCC1CCN(Cc2cccc(Cl)c2)CC1)C1CCCN(c2ncnc3c2nc2n3CCCCC2)C1` (stereo not drawn) was -44.5%.
The value for `CCn1c(=O)cc(OCC(=O)NCCC(C)C)c2ccccc21` was 0.0582%; that for `Cc1ccc(NC(=O)CCS(=O)(=O)c2cc3c(cc2Cl)NC(=O)CO3)cc1` was -17.4%; that for `Cn1c(-c2ccc(F)cc2)cnc1NCc1cc2c(cc1[N+](=O)[O-])OCO2.O=C(O)C(=O)O` was -57.8%.
To `COc1cccc(NC(=O)CN2CCN(c3ccc(F)cc3)CC2)c1` belongs -17%; to `Cc1ccc(C(=O)N/C(=C\c2ccco2)C(=O)N2CCOCC2)cc1C`, 11%.
Regarding `O=C(/C=C\c1cccs1)N1CCN(Cc2ccc3c(c2)OCO3)CC1`, the “hERG current change (%, negative = inhibition) at 10uM” value is reported as -57.8%.
The value for `Cc1cccc(N2CCN(C(=O)CCNS(=O)(=O)c3ccc4c(c3)CCC(=O)N4)CC2)c1C` was -44.6%.
The value for `CCCNC(=O)c1nn2cc(Br)cnc2c1Br` was -69.2%; that for `O=C(Nc1ccnn1C1CCN(Cc2ccccn2)CC1)c1cccc(F)c1` was -7.3%.
Take `CCOCCCn1c(SCC(=O)NCc2ccc3c(c2)OCO3)nc2ccccc2c1=O`: the “hERG current change (%, negative = inhibition) at 10uM” value was -59%.
To `Cc1cccc(-c2nc3c(c(=O)c4ccccc4n3C)c(=O)n2-c2ccccc2)c1` belongs 14%; to `COC(=O)CN(C)C(=O)CC1C(=O)NCCN1CC(C)(C)C` (stereo not drawn), 22.8%; to `Cc1ccc(SCC(=O)OCC(=O)NCc2cccs2)cc1`, 5.8%.
With `Cc1ncc(CN2CCCC(C(=O)c3sccc3C)C2)s1` (stereo not drawn), the “hERG current change (%, negative = inhibition) at 10uM” value was 24.7%.
The value for `CC(C)CNC(=O)COC(=O)/C=C/c1ccccc1[N+](=O)[O-]` was 5.61%; that for `O=c1c(C=NCCCO)c(-c2ccccc2)[nH]n1-c1nc2ccccc2s1` was -72.6%; that for `CC(=O)c1cc2c(cc1NC(=O)CCc1c(C)nc3ncnn3c1C)OCO2` was -10.1%.
As to `COc1ccc(CNCC(O)(c2ccccc2)c2ccccc2)cc1`, the “hERG current change (%, negative = inhibition) at 10uM” value was -64%.
To `O=C(CCc1ccccc1)N1CCN(c2ccc(F)cc2)CC1` belongs -23%; to `O=C(COC(=O)CCc1nc2ccccc2n1-c1ccccc1)Nc1ccc(N2CCCCC2)cc1`, 2.85%.
To `O=c1[nH]c(=O)n(Cc2ccco2)c(O)c1C=NCc1ccco1` belongs 3.46%; to `CCOC(=O)N1CCC(N(CCN(C)C)C(=S)Nc2cccc(SC)c2)CC1`, -11.6%; to `O=C(NC1CCC(=O)N(CCOc2ccccc2)CC1)OCc1ccccc1` (stereo not drawn), -30.2%.
The value for `Cn1c(C(=O)NCCCN2CCCCC2)cc2sccc21` was -49%.
Turning to `Cc1ccc(S(=O)(=O)N2CCN(c3ncccn3)CC2)cc1C`, the “hERG current change (%, negative = inhibition) at 10uM” value is recorded as 13.9%.
The value for `Oc1ccc(-c2ccccc2)cc1CN1CCCCCC1` was -52.1%.
To `COCCN(C(=O)CCCC(=O)Nc1ccccn1)C(C(=O)NC1CCCC1)c1ccc(C)cc1` (stereo not drawn) belongs -5.66%; to `CC1(c2ccccc2)CC(C)(C)N2C(=O)/C(=C3\SC(=S)NC3=O)c3cccc1c32` (stereo not drawn), -0.561%.
To `COC(=O)C1=C(N)Oc2cc(C)n(Cc3ccco3)c(=O)c2C1c1cccc(Cl)c1` (stereo not drawn) belongs -5.24%; to `COc1ccc(C(=O)N/N=C/c2sc(=O)n(Cc3cccc(C(=O)O)c3)c2Cl)cc1`, -1.9%.
Regarding `CCOC(=O)N1CCN(C(=O)c2cc3cc(Br)ccc3oc2=O)CC1`, the “hERG current change (%, negative = inhibition) at 10uM” value was found to be -17.7%.
The value for `O=c1[nH]c2ccc(Cl)cc2c(-c2ccccc2)c1N1CCN(CCO)CC1` was -64.6%; that for `Brc1ccc(CN2CCN(c3ccccc3)CC2)o1` was 13.8%.
For the compound `CCCCc1cc(=O)oc2c(C)c(OCC(=O)N3C[C@H]4C[C@@H](C3)c3cccc(=O)n3C4)ccc12`, the “hERG current change (%, negative = inhibition) at 10uM” value is reported as -60%.
`COc1ccc(S(=O)(=O)N2CCN(CC(=O)Nc3cc(C(F)(F)F)ccc3Cl)CC2)cc1`: the “hERG current change (%, negative = inhibition) at 10uM” value was -4.6%.
Regarding `CN(Cc1cccs1)c1ncnc2sccc12`, the “hERG current change (%, negative = inhibition) at 10uM” value stood at -28.8%.
With `CCN1CCN(C(=S)Nc2sc(C)c(-c3ccccc3)c2C(=O)OC)CC1`, the “hERG current change (%, negative = inhibition) at 10uM” value is given as 15.3%.
Regarding `CCOc1ccc(NC(=O)c2ccccc2CO)cc1`, the “hERG current change (%, negative = inhibition) at 10uM” value is given as 16.2%.
